The list is not random: actives were taken first. Their share in the collection is about 6.5%.
VACV mCherry inh: vaccinia inhibition (mCherry reporter); Vaccinia virus mCherry reporter infection, fluorescence; Potency, µM (doses to about 36.5 µM), actives largely listed as inhibitors; 0.63% of 310,000 active; AID 720579; calls by dose curve; tested in A549 cells; further: nearly all actives have a fitted effect of over 35% in size
Vaccinia Venus: inhibitors of vaccinia virus (Venus reporter); Vaccinia virus Venus reporter expression, fluorescence; Potency, µM (titrated, usually from 36.5 µM), actives largely listed as inhibitors; 0.46% of 330,000 active; AID 720580; calls by dose curve; tested in A549 cells; further: nearly all actives have a fitted effect of over 30% in size
FMDV antiviral: foot and mouth disease virus antiviral activity; 1.2% of 410,000 active; FMDV antiviral cell-based qHTS; Potency, µM (top dose mostly 57.9 µM), actives largely listed as inhibitors; calls by dose curve; tested in HEK293T cells; further: read-out not given here; nearly all actives have a fitted effect of over 45% in size
Marburg entry inh: blocks Marburg virus binding to or entry into cells | Marburg virus pseudotyped entry inhibition, cell reporter | Potency, µM (highest dose often 37.8 µM), most hits filed as inhibitors | 1.8% of 300,000 active | AID 540276; calls by dose curve; tested in HEK293 cells
HCMV inh: inhibitors of human cytomegalovirus | HFF cells, HCMV-luciferase reporter, 72 h; hits give low values | activity change, negative = inhibition, % at 57.5 µM | 4.5% of 410,000 active | AID 1259415; in the data active means activity change below about -60%; inconclusive means no clear call, values can overlap the other calls; inactive means above about -39%
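Screen run at 2 compound doses on HFFs infected with reporter HCMV, MOI 1 PFU/cell. Luciferase activity from cell lysates at 72 h post infection gave inhibition relative to buffer-only and Salinomycin wells.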
Lassa entry inh: blocks Lassa virus binding to or entry into cells; Lassa virus pseudotype entry inhibition, cell reporter; Potency, µM (series often up to 37.9 µM), hits mostly inhibitors; 1.2% of 300,000 active; AID 540256; calls by dose curve; tested in HEK293 cells; further: nearly all actives have a fitted effect of over 50% in size
Numbers stand for hits.

`O=C1c2ccccc2C(O)(C2N=CC=N2)N1CCc1ccccc1` (centres undefined) gave Marburg entry inh inactive.
Screening O=C(NCc1ccco1)/C(=C/C=C\c1ccccc1)NC(=O)c1ccc(Br)o1 returned VACV mCherry inh inactive, Vaccinia Venus inactive, FMDV antiviral inactive, Marburg entry inh inconclusive, HCMV inh -69 and Lassa entry inh inconclusive.
For COc1ccc2c(c1O)-c1c(OC)c(OC)cc3c1[C@@H](C2)N(C)CC3 the results were VACV mCherry inh inactive, Vaccinia Venus inactive and FMDV antiviral inactive.
`O=P(c1ccccc1)(c1ccccc1)c1nc(-c2ccc(Cl)cc2)oc1N1CCOCC1` gave FMDV antiviral inactive, Marburg entry inh inconclusive, HCMV inh -88 and Lassa entry inh inactive.
Screening CCOC(=O)c1cnc(SCc2ccccc2)nc1N returned VACV mCherry inh inactive, Vaccinia Venus inactive, Marburg entry inh inconclusive, HCMV inh inactive and Lassa entry inh inactive.
Screening Cc1nc2ccc(NS(=O)(=O)c3c(C)c(C)cc(C)c3C)cc2s1 returned VACV mCherry inh inconclusive, Vaccinia Venus inconclusive, FMDV antiviral inactive, Marburg entry inh inconclusive, HCMV inh -61 and Lassa entry inh inconclusive.
`COc1ccc(C(=O)NCc2ccc3c(c2)CCN3C(=O)c2ccc(C)cc2)cc1` gave VACV mCherry inh inactive, Vaccinia Venus inactive, FMDV antiviral inactive, HCMV inh inconclusive and Lassa entry inh inactive.
`COc1ccc(-c2noc(CC(=O)N(C)c3cccc(C)c3)n2)cc1` gave VACV mCherry inh inactive, Vaccinia Venus inactive, FMDV antiviral inactive, HCMV inh inactive and Lassa entry inh inactive.
`CCOC(=O)C1=Nc2ccccc2C1=[N+]=[N-]` gave VACV mCherry inh inconclusive, Vaccinia Venus inconclusive, FMDV antiviral inactive, Marburg entry inh inconclusive, HCMV inh -100 and Lassa entry inh inconclusive.
Screening Cc1ccc(NC(=O)c2ccc3c(c2)C(=O)N(CC2CCCO2)C3=O)cc1C (centres undefined) returned VACV mCherry inh inactive, Vaccinia Venus inactive, FMDV antiviral inactive, Marburg entry inh inactive, HCMV inh inactive and Lassa entry inh inactive.
For Cc1ccc(NC(=O)COc2ccccc2CNC(C)(C)CC(C)(C)C)cc1 the results were FMDV antiviral inactive, Marburg entry inh inactive and HCMV inh -65.
Screening Cc1cccc(OCC(O)Cn2c(=N)n(Cc3ccccc3)c3ccccc32)c1 (centres undefined) returned FMDV antiviral inconclusive and HCMV inh inactive.
Screening Cc1ccsc1C(=O)C1CCCN(Cc2cn(C)nc2C)C1 (centres undefined) returned VACV mCherry inh inactive, Vaccinia Venus inactive, FMDV antiviral inactive, Marburg entry inh inactive, HCMV inh inactive and Lassa entry inh inactive.
`COc1ccc(Cl)cc1NC(=O)c1oc2ccc(S(=O)(=O)N3CCCCC3)cc2c1C` gave VACV mCherry inh inactive, Vaccinia Venus inactive, FMDV antiviral inactive, HCMV inh inactive and Lassa entry inh inactive.
Screening N#Cc1cn(C2OC(CO)C(O)C2O)c2ncnc(N)c12 (centres undefined) returned VACV mCherry inh inconclusive, Vaccinia Venus inconclusive, FMDV antiviral inactive, Marburg entry inh inconclusive, HCMV inh -100 and Lassa entry inh 0.63µM.
CCN(CC(=O)Nc1ccccc1OC)C(=O)c1ccc(NS(=O)(=O)c2ccc(C(C)=O)cc2)cc1 was read as VACV mCherry inh inactive, Vaccinia Venus inactive, FMDV antiviral 158µM, Marburg entry inh inactive, HCMV inh inactive and Lassa entry inh inactive.
`O=C(c1cccnc1)N1C[C@H]2[C@@H](c3ccccc31)[C@@H](CO)N2C(=O)Nc1ccccc1Cl` gave HCMV inh inactive.
For CC(C)(C)C(=O)N1CCN(c2ccc(NC(=O)c3ccc([N+](=O)[O-])o3)cc2)CC1 the results were VACV mCherry inh 11.2µM, Vaccinia Venus inconclusive, FMDV antiviral inactive, Marburg entry inh inconclusive, HCMV inh -98.5 and Lassa entry inh inconclusive.
For COc1cccc(N2CCN(C(=O)c3ccc(C)c(NC(=O)c4nsc5ccccc45)c3)CC2)c1 the results were VACV mCherry inh inactive, Vaccinia Venus inactive, FMDV antiviral inconclusive, HCMV inh inactive and Lassa entry inh inactive.
For CCc1ccc(C2=NN(c3ccc(S(N)(=O)=O)cc3)C(c3ccc(F)cc3)C2)cc1 (centres undefined) the results were VACV mCherry inh inconclusive, Vaccinia Venus inconclusive, FMDV antiviral inactive, Marburg entry inh inconclusive, HCMV inh inactive and Lassa entry inh 7.9µM.
Screening CN(CCc1ccccc1)C(=O)c1ccc(NC(=O)Cc2ccc(NC(=O)C3CCN(C(=O)c4ccccc4)CC3)cc2)cc1 returned VACV mCherry inh inconclusive, Vaccinia Venus inactive, FMDV antiviral inactive and HCMV inh -62.5.

Bioassay records: PubChem BioAssay, National Center for Advancing Translational Sciences (NCATS)
